Laboratory results as given in PubChem BioAssay.
The source made the active and inactive calls. No stated cut-off is given here; in the data, active means inhibition above about 31%; inactive means the rest.

Test: MRP1 drug-resistance reversers in H69AR cells – cell-based, doxorubicin co-treatment, pilot screen (AID 601)
Conditions: H69AR cells, CellTiter-Glo, 72 h; compound alone cytotoxicity; at 10 µM

Compound | viability [%]
Cn1c(=O)[nH]c(=O)c2[nH]c(NCCCN3CCOCC3)nc21 | 101
COc1ccc(CN(Cc2nc3ccccc3c(=O)[nH]2)C(=O)NC2CCCCC2)cc1 | 90.2
O=C(Nc1ccncc1)c1cncc(Br)c1 | 100
COc1ccc(C(=O)Nc2ccc(C)cn2)c(OC)c1 | 85.4
C/C(=N\O)C(C)/[N+]([O-])=C/c1nc(C)c(C)n1O (stereo not given) | 92.8
CCC(C)(C)NC(=O)C(c1ccco1)N(C(=O)Cn1nnc2ccccc21)c1ccc2c(c1)OCO2 (stereo not given) | 105
COc1ccc(OC)c(S(=O)(=O)N2c3ccccc3CC2C)c1 (stereo not given) | 89.4
O=C(COc1ccccc1)Nc1ccc(-c2nnc(-c3ccco3)o2)cc1 | 95.5
Cc1ccc(-c2noc(CCC(=O)NCC3CCN(Cc4cccc(C)c4)CC3)n2)cc1 | 84.6
CCOc1cc(C(=O)N2CCN=C2SC)cc(OCC)c1OCC | 105
COc1ccc(-n2c(=O)c3c4c(sc3n3c(C)nnc23)CCCC4)cc1 | 96.5
COc1ccc(CCNC(=O)c2cc(-c3cc(C)c(C)cc3O)n[nH]2)cc1OC | 77
CCC(Oc1ccc2ccccc2c1)C(=O)O (stereo not given) | 80.1
O=C(O)C1CC=CCC1C(=O)Nc1cc(Cl)ccc1Cl (stereo not given) | 93.5
O=C(c1cnn2c(C(F)F)cc(C3CC3)nc12)N1CCOCC1 | 113
O=C(CSCCSCC(=O)c1ccco1)c1ccco1 | 101
COC(=O)c1ccccc1NC(=O)CSc1nc2c(c(=O)n(C)c(=O)n2C)n1C | 97
O=c1oc2ccccc2c2c1ncn2-c1ccccc1 | 89.1
COc1ccc(C2CC(c3ccccc3)Nc3nc(NC(=O)c4cccs4)nn32)cc1 (stereo not given) | 88.3
COC(=O)c1cccc(S(=O)(=O)N2CCN(c3nc4ccccc4s3)CC2)c1 | 81

Compound | viability [%]
COC(=O)CCSCc1cn2cc(Cl)ccc2n1 | 99.5
O=C(c1ccco1)N1CCN(S(=O)(=O)c2ccc(C3CCCCC3)cc2)CC1 | 85.6
COc1cccc(C(=O)CN2CCC(NC(=O)NC3CCCCC3)CC2)c1 | 98.1
CSCCC(NC(=O)c1occc1C)C(=O)O (stereo not given) | 103
Cc1cccc(N2CCN(Cc3c(C)n(C)n(-c4ccccc4)c3=O)CC2)c1C | 83.9
CCOc1cc(C2C(C(=O)OC(C)C)=C(C)N=C3SCCC(=O)N32)ccc1OC(C)=O (stereo not given) | 93.3
O=C(Cc1cccs1)Nc1ccccc1C(=O)O | 103
O=C(NCCN1CCOCC1)c1csc2c1CCCC2 | 102
O=C(CSc1nc2ccccc2s1)N1CCOCC1 | 90.4
CC1C(O)=C(c2nc3ccccc3[nH]2)C(=N)N1c1ccccc1 (stereo not given) | 16
Cc1oc(-c2ccccc2F)nc1CS(=O)(=O)CC(=O)N1CCN(Cc2ccccc2)CC1 | 90.2
CSCSC1=C(C#N)C(c2ccc(Cl)cc2)C(C(C)=O)=C(C)N1 (stereo not given) | 75.2
Cc1ccc2c(c1)CCCN2C(=O)Nc1ccc2c(c1)OCO2 | 89.5
COc1cccc(N2CCN(CC(=O)Nc3nnc(-c4ccccc4)s3)CC2)c1 | 83.5
CCOC(=O)C1=C(C)NC(SC(C)=O)=NC1c1ccc(OC(C)=O)c(OC)c1 (stereo not given) | 85.3
C/C=C(\C)c1nnc(NC(=O)C(C)C)s1 | 98.7
Cc1cc(C(=O)CSCc2nnc3n(CCC(C)C)c(=O)c4ccccc4n23)c(C)n1C | 67.3
COc1cccc(C(=O)NCc2nnc(SCC(=O)Nc3nccs3)n2-c2ccccc2)c1 | 97.9
O=C(OCC(=O)N1CCc2ccccc21)C1=COCCO1 | 86.1
COc1cccc(Nc2cc(C)nc3ccccc23)c1 | 74.4

Test: yeast transport mutant growth inhibition pilot in 384-well plates, post-Golgi transport modulator project (AID 636)
Conditions: absorbance 615 nm, about 18 h, stronger effect = higher value

Compound | inhibition
Cn1c(=O)[nH]c(=O)c2[nH]c(NCCCN3CCOCC3)nc21 | -2.47% (inactive)
COc1ccc(CN(Cc2nc3ccccc3c(=O)[nH]2)C(=O)NC2CCCCC2)cc1 | -4.61% (inactive)
O=C(Nc1ccncc1)c1cncc(Br)c1 | -2.57% (inactive)
COc1ccc(C(=O)Nc2ccc(C)cn2)c(OC)c1 | -4.19% (inactive)
C/C(=N\O)C(C)/[N+]([O-])=C/c1nc(C)c(C)n1O (stereo not given) | -0.27% (inactive)
CCC(C)(C)NC(=O)C(c1ccco1)N(C(=O)Cn1nnc2ccccc21)c1ccc2c(c1)OCO2 (stereo not given) | -0.53% (inactive)
COc1ccc(OC)c(S(=O)(=O)N2c3ccccc3CC2C)c1 (stereo not given) | -4.86% (inactive)
O=C(COc1ccccc1)Nc1ccc(-c2nnc(-c3ccco3)o2)cc1 | -6.97% (inactive)
Cc1ccc(-c2noc(CCC(=O)NCC3CCN(Cc4cccc(C)c4)CC3)n2)cc1 | -4.87% (inactive)
CCOc1cc(C(=O)N2CCN=C2SC)cc(OCC)c1OCC | -4.73% (inactive)
COc1ccc(-n2c(=O)c3c4c(sc3n3c(C)nnc23)CCCC4)cc1 | 0.13% (inactive)
COc1ccc(CCNC(=O)c2cc(-c3cc(C)c(C)cc3O)n[nH]2)cc1OC | -3.82% (inactive)
CCC(Oc1ccc2ccccc2c1)C(=O)O (stereo not given) | -3.33% (inactive)
O=C(O)C1CC=CCC1C(=O)Nc1cc(Cl)ccc1Cl (stereo not given) | 0% (inactive)
O=C(c1cnn2c(C(F)F)cc(C3CC3)nc12)N1CCOCC1 | -3.29% (inactive)
O=C(CSCCSCC(=O)c1ccco1)c1ccco1 | 0.13% (inactive)
COC(=O)c1ccccc1NC(=O)CSc1nc2c(c(=O)n(C)c(=O)n2C)n1C | 5.26% (inactive)
O=c1oc2ccccc2c2c1ncn2-c1ccccc1 | 0.52% (inactive)
COc1ccc(C2CC(c3ccccc3)Nc3nc(NC(=O)c4cccs4)nn32)cc1 (stereo not given) | -1.69% (inactive)
COC(=O)c1cccc(S(=O)(=O)N2CCN(c3nc4ccccc4s3)CC2)c1 | 0.67% (inactive)

Compound | inhibition
COC(=O)CCSCc1cn2cc(Cl)ccc2n1 | -8% (inactive)
O=C(c1ccco1)N1CCN(S(=O)(=O)c2ccc(C3CCCCC3)cc2)CC1 | -4.53% (inactive)
COc1cccc(C(=O)CN2CCC(NC(=O)NC3CCCCC3)CC2)c1 | -5.79% (inactive)
CSCCC(NC(=O)c1occc1C)C(=O)O (stereo not given) | -2.63% (inactive)
Cc1cccc(N2CCN(Cc3c(C)n(C)n(-c4ccccc4)c3=O)CC2)c1C | -2.47% (inactive)
CCOc1cc(C2C(C(=O)OC(C)C)=C(C)N=C3SCCC(=O)N32)ccc1OC(C)=O (stereo not given) | -2.89% (inactive)
O=C(Cc1cccs1)Nc1ccccc1C(=O)O | -4.67% (inactive)
O=C(NCCN1CCOCC1)c1csc2c1CCCC2 | -7.3% (inactive)
O=C(CSc1nc2ccccc2s1)N1CCOCC1 | -2.27% (inactive)
CC1C(O)=C(c2nc3ccccc3[nH]2)C(=N)N1c1ccccc1 (stereo not given) | -6.71% (inactive)
Cc1oc(-c2ccccc2F)nc1CS(=O)(=O)CC(=O)N1CCN(Cc2ccccc2)CC1 | -3.07% (inactive)
CSCSC1=C(C#N)C(c2ccc(Cl)cc2)C(C(C)=O)=C(C)N1 (stereo not given) | -5.32% (inactive)
Cc1ccc2c(c1)CCCN2C(=O)Nc1ccc2c(c1)OCO2 | -6.27% (inactive)
COc1cccc(N2CCN(CC(=O)Nc3nnc(-c4ccccc4)s3)CC2)c1 | -3.12% (inactive)
CCOC(=O)C1=C(C)NC(SC(C)=O)=NC1c1ccc(OC(C)=O)c(OC)c1 (stereo not given) | -6.84% (inactive)
C/C=C(\C)c1nnc(NC(=O)C(C)C)s1 | -4.05% (inactive)
Cc1cc(C(=O)CSCc2nnc3n(CCC(C)C)c(=O)c4ccccc4n23)c(C)n1C | -1.84% (inactive)
COc1cccc(C(=O)NCc2nnc(SCC(=O)Nc3nccs3)n2-c2ccccc2)c1 | -2.18% (inactive)
O=C(OCC(=O)N1CCc2ccccc21)C1=COCCO1 | -4.94% (inactive)
COc1cccc(Nc2cc(C)nc3ccccc23)c1 | -4.4% (inactive)
